The nature of assay [1]: qHTS to identify inhibitors of the type 1 interferon - major histocompatibility complex class I in skeletal muscle: primary screen against the NCATS Mechanism Interrogation Plate v5.0 (MIPE) Libary (AID 1347411). Note: nearly all actives have a fitted effect of over 65% in size. Note: potency is the fitted concentration of half-maximal effect. The gist of the method: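 Cells were genome-edited human myoblasts carrying a HiBit tag on endogenous HLA-B. They were treated with IFN-beta (4.0 ng/ml) and titrated compounds (top 46 uM) for 24 hrs before lytic HiBiT detection.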

Assay [2] is described as follows: Primary qHTS for inhibitors of nuclear receptor binding SET domain protein 2 (NSD2) in an isogenic RCH-ACV NSD2 p.E1099K mutant (9B) (AID 1645876). Note: nearly all actives have a fitted effect of over 70% in size. Note: potency is the fitted concentration of half-maximal effect.
Assay [3] in a line: Primary qHTS for inhibitors of nuclear receptor binding SET domain protein 2 (NSD2) in an RCH-ACV wild type WT cells (2C) (AID 1645877). Note: nearly all actives have a fitted effect of over 70% in size. Note: potency is the fitted concentration of half-maximal effect.
Assay [4] is described as follows: qHTS drug screen for cell cycle checkpoint inhibitors in PARPi-resistant BRCA-mutant ovarian cancer cell lines. (AID 1963452; calls by dose curve). The note with it: PEO1/OlaR viability, CellTiter-Glo luminescence, 96 h, stronger effect = lower value. The gist of the method: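 PEO1, PEO4 and PEO1/OlaR ovarian cancer cells, 600 per well, exposed 96 h at 37C to a dilution series. Viability read by CellTiter-Glo luminescence, normalized to DMSO and empty wells; activity summarized as Z-AUC.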

In assay [5] the target is Glutathione peroxidase 1 (Homo sapiens) (UniProt P07203). Description: Primary qHTS Assay for Inhibitors of Recombinant Selenoprotein Glutathione Peroxidase 1 (GPX1) (AID 1845191). Note: % is set by controls: 0 for no effect and ±100 for the full control effect; nearly all actives have a fitted effect of over 65% in size. The method in brief: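 GR-coupled assay: compounds preincubated 30 min at room temperature with GPX1, then reaction started with CHP; final 10 nM GPX1, 1 mM GSH, 0.5 mM CHP, 0.5 mM NADPH, 100 nM GR, 0.01% BSA, pH 7.5 Tris buffer. NADPH fluorescence (340/450 nm) read at 0 and 15 min.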

Assay [6] deals with Phospholipid hydroperoxide glutathione peroxidase GPX4 (Homo sapiens) (UniProt P36969). Kind of assay: Primary qHTS Assay for Inhibitors of Recombinant Selenoprotein Glutathione Peroxidase 4 (GPX4) (AID 1845192). Note: series mostly up to about 50 µM; % is set by controls: 0 for no effect and ±100 for the full control effect; nearly all actives have a fitted effect of over 65% in size. Conditions: outcome: dose series up to 50 µM unless noted. The method in brief: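 GR-coupled assay: recombinant GPX4 preincubated 30 min with compound at room temperature; final 200 nM GPX4, 1 mM GSH, 0.5 mM cumene hydroperoxide, 0.5 mM NADPH, 100 nM GR, 0.01% BSA, pH 7.5 Tris. NADPH fluorescence (340/450 nm) read at 0 and 15 min.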

Where [7] appears, read: measured here: PEO1 parental Z-AUC.

The structures appear in SMILES notation. Inconclusive results are not listed. Active and inactive are the calls of the source. Unless noted, calls come from the whole dose curve; as a rule, active = well fitted curve in the direction sought with a large enough effect; inconclusive = small, poorly fitted or top-dose-only effect, or another doubt; inactive = no such curve, though single readings can be large; an effect the other way counts as inactive or inconclusive.

Glutathione peroxidase 1 (Homo sapiens), sequence (P07203 whole entry, looked up): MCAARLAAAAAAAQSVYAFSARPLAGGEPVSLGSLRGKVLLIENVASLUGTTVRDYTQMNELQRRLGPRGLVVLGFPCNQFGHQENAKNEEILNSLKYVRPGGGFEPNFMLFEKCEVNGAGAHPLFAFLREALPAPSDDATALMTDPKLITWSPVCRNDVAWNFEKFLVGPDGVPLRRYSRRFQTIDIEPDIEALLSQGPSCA
Phospholipid hydroperoxide glutathione peroxidase GPX4 (Homo sapiens), sequence (P36969 whole entry, looked up): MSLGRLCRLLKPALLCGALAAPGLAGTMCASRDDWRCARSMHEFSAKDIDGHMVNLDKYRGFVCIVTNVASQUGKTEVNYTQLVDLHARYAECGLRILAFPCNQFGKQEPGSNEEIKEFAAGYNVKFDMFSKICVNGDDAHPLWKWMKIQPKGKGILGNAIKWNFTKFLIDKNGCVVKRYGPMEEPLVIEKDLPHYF

In the case of `O=c1c(-c2ccc(O)cc2)coc2c([C@@H]3O[C@H](CO)[C@@H](O)[C@H](O)[C@H]3O)c(O)ccc12`, the Potency result in assay [1], in assay [2] and in assay [3] was “inactive” throughout. Further, the Z-AUC in assay [4] was 1.23 (inactive); in assay [4] (setting [7]), 1.96; in assay [4] (measured here: PEO4 Z-AUC), 1.37.
As to `CN1CCN(C(=O)c2ccc(-c3ccc4c(C=O)c(O)ccc4c3)s2)CC1`, the Potency in assay [1] was 29.4 µM (active). Besides, the Potency entry in assay [2], in assay [3] and in assay [5] was “inactive” in each case. The Z-AUC in assay [4] was 1.23 (inactive); in assay [4] (setting [7]), 0.551; in assay [4] (measured here: PEO4 Z-AUC), 0.471.
As to `CCN(CC)CCNc1ccc(C)c2sc3ccccc3c(=O)c12`, the Potency was 26.2 µM (active) in assay [1], 5.9 µM (active) in assay [2] and 5.25 µM (active) in assay [3]. In assay [5], the Potency result was “inactive”. For the same molecule, the figures for the Z-AUC in assay [4], in assay [4] (setting [7]) and in assay [4] (measured here: PEO4 Z-AUC) were -1.21 (inactive), -0.605 and -0.562, respectively.
In the case of `O=C(CCCCCCC(=O)N/N=C/c1ccc(N(c2ccccc2)c2ccccc2)cc1)NO`, the Potency was 18.6 µM (active) in assay [1], 1.18 µM (active) in assay [2] and 1.48 µM (active) in assay [3]. Besides, the Z-AUC in assay [4] is 1.09 (inactive); in assay [4] (setting [7]) it was 0.912; in assay [4] (measured here: PEO4 Z-AUC) it was 0.729.
As for `CCC(=O)O[C@]1(C(=O)CO)CC[C@H]2[C@@H]3CCC4=CC(=O)CC[C@]4(C)[C@H]3CC[C@@]21C`, the Potency entry in assay [1], in assay [2], in assay [3] and in assay [6] was “inactive” throughout. Further, the Z-AUC was 1.13 (inactive) in assay [4], 0.73 in assay [4] (setting [7]) and 1.13 in assay [4] (measured here: PEO4 Z-AUC).
Consider `CC(C)(O)CC[C@@H](O)[C@](C)(O)[C@H]1CC[C@@]2(O)C3=CC(=O)[C@@H]4C[C@@H](O)[C@@H](O)C[C@]4(C)[C@H]3CC[C@]12C`, for which the Potency entry in assay [1], in assay [2], in assay [3] and in assay [6] was “inactive” throughout. In addition, the Z-AUC in assay [4] was 0.631 (inactive); in assay [4] (setting [7]), 0.684; in assay [4] (measured here: PEO4 Z-AUC), 0.947.
For `O=C(O)c1ccccc1-c1ccc(/C=c2\sc3nc4cc(Br)cnc4n3c2=O)o1`, the Potency entry in assay [1], in assay [2], in assay [3] and in assay [5] was “inactive” in each case. Further, the results for the Z-AUC in assay [4], in assay [4] (setting [7]) and in assay [4] (measured here: PEO4 Z-AUC) were -0.492 (inactive), -0.865 and -0.895, respectively.
For the molecule `CC(C)Oc1ccc(-c2nc(-c3cccc4c3CC[C@@H]4NCCO)no2)cc1C#N`, the Potency result in assay [1] is “inactive”. Further, the Potency in assay [2] is 14.8 µM (active); in assay [3], 18.6 µM (active). Moreover, the Z-AUC was -0.0463 (inactive) in assay [4], 0.729 in assay [4] (setting [7]) and 1.1 in assay [4] (measured here: PEO4 Z-AUC).
Turning to `O=C(NCc1ccc(S(=O)(=O)c2cccc(C(F)(F)F)c2)cc1)c1cnc2[nH]ncc2c1`, the Potency entry in assay [1], in assay [5] and in assay [6] was “inactive” in each case. Besides, the Potency in assay [2] was 0.0132 µM (active); in assay [3] it was 0.0263 µM (active). For the same molecule, the Z-AUC in assay [4] was -2.19 (inactive); in assay [4] (setting [7]), -2.73; in assay [4] (measured here: PEO4 Z-AUC) it was -2.28.

The values are drawn from PubChem BioAssay (NCATS).
